Screening data from PubChem.
Rab2 wt GTP = changes GTP binding to wildtype dog Rab2A, up or down | P61105 | GST-Rab2 wt beads, Bodipy-GTP binding, flow cytometry | GTP binding activity, % at 10 µM | 190,000 tested, 0.19% active;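 active = GTP binding activity at least 20 points away from 100%, either lowered or raised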;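 note: 0% = beads with excess unlabeled GTP and 100% = no-compound control corrected for plate trend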
Rac1 act GTP bind = human Rac1 activated mutant GTP binding change. P63000. GST-Rac1 activated beads, fluorescent GTP binding, flow cytometry; actives lie on both sides; 100% means binding = to untreated wells. percent activity (GTP binding), % at 10 µM. 190,000 tested, 0.11% active. AID 764;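 active = GTP binding at least 20 percentage points away from the 100% baseline, in either direction, so actives lie on both sides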
Rac1 wt GTP bind = human Rac1 wildtype GTP binding, inhibitors and activators | GST-Rac1 beads, fluorescent GTP binding, flow cytometry; actives lie on both sides; 0 = cold GTP competed, 100 = untreated | 190,000 tested, 0.27% active | P63000 | GTP binding activity (% of control), % at 10 µM;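 active = GTP binding activity at least 20 points away from the 100% control level, either lower or higher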
HRas wt GTP bind = modulators of GTP binding to human HRas wildtype; 190,000 tested, 0.14% active; P01112; GTP binding activity, % at 10 µM; GST-Ras wt beads, Bodipy-FL-GTP binding, flow cytometry; actives lie on both sides; AID 759;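 active = GTP binding activity at least 20% away from the 100% baseline, either lowered as inhibitor or raised as activator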;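 note: 0% = unlabeled GTP competition control and 100% = no-compound control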
Target sequence (P01112 whole entry, looked up): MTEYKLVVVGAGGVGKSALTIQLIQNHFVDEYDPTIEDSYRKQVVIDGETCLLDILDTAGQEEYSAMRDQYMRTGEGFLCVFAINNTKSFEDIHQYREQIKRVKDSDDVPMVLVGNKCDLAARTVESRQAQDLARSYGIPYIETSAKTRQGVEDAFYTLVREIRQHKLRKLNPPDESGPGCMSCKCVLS
Rab7 wt GTP bind = dog Rab7 wildtype GTP binding, inhibitors and activators; 190,000 tested, 0.055% active; GTP binding activity (percent of control), % at 10 µM; GST-Rab7 beads, fluorescent GTP binding, flow cytometry; actives lie on both sides; untreated = 100%, excess cold GTP = 0%;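 active = fluorescent GTP binding to Rab7 beads changed by at least 20 points from the 100% baseline, either direction, mostly lower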;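 note: median green fluorescence of bound Bodipy-FL-GTP per Rab7 bead population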
Cdc42 wt GTP = changes GTP binding to wildtype human Cdc42. P60953. GST-Cdc42 beads, Bodipy-GTP binding, flow cytometry; actives lie on both sides. percent activity (GTP binding), % at 10 µM. 190,000 tested, 0.2% active. AID 761;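 active = percent activity GTP binding at least 20 points away from the 100% baseline, either down as inhibitor or up as activator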;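 note: median bead fluorescence of bound Bodipy-FL-GTP at 100 nM; 0% = excess unlabeled GTP control and 100% = no compound control; below 100% means less GTP binding so inhibitor and above means activator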
Target sequence (P60953 whole entry, looked up): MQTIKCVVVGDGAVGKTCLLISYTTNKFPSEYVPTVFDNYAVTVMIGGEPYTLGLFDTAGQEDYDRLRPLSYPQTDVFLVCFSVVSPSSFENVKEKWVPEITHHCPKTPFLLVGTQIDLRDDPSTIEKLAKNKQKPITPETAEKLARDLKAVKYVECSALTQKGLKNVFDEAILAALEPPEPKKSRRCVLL
An asterisk follows results filed as active; [ ] = remark or other dose. Only some compounds are listed: those with a hit (about 0.37% of all), similar ones and a draw of the others.

SMILES	Rab2 wt GTP	Rac1 act GTP bind	Rac1 wt GTP bind	HRas wt GTP bind	Rab7 wt GTP bind	Cdc42 wt GTP
CCCN1C(=O)/C(=C\C=C2/Sc3ccccc3N2CC)SC1=S	74*	75*	69*	68*	77*	73*
C=CC#CC[N+]1(CC#Cc2ccccc2)CCOCC1	100	116	128*[activator]	106	101	107
O=C(O)CCN1C(=O)/C(=C\c2ccc(-c3nc4ccccc4s3)o2)SC1=S	66*	71*	67*	74*	74*	69*
O=C(NCCc1ccc(Cl)cc1)C1CCC(CNc2nc(=S)[nH]c3ccccc23)CC1 (stereo not given)	88	92	85	89	99	81
COc1ccc(CCNC(=O)C(=O)Nc2nccs2)cc1OC	99	97	98	99	97	99
CC(=O)Nc1ccc(NC(=O)c2ccccc2C)cc1	102	101	105	102	102	103
O=C(NCc1ccccc1)c1ccccc1C(=O)c1ncc[nH]1	96	97	100	97	103	99
CCCCN(C(=O)c1cccc2c(=O)c(C)c(-c3ccccc3)oc12)c1ccccc1	97	99	103	101	103	98
CCN(CC)S(=O)(=O)c1ccc2oc(C(=O)N3CCCCCC3)c(C)c2c1	109	101	107	109	103	112
COC(=O)/C=C/C(=O)Nc1cccnc1	101	99	103	99	96	101
COc1cc2ccccc2cc1C(=O)NC(=S)Nc1cccc(C(=O)O)c1	75*	80	81	76*	85	75*
Cc1ccccc1NC(=O)C1CCCN1S(=O)(=O)c1cccc2cccnc12 (stereo not given)	113	111	128*[activator]	113	109	117
Cc1cc(C)n2nc(SCC(=O)Nc3ccccc3)nc2n1	97	96	99	96	96	97
Cc1ccc(CSc2nnc(-c3ccccc3N)c(=O)[nH]2)cc1	98	100	120*[activator]	98	97	102
CN(C)CCN(C(=O)c1ccc(N2C(=O)CCC2=O)cc1)c1nc2cc3c(cc2s1)OCCO3	98	98	98	97	101	96
O=C(NCc1ccccn1)C(=O)Nc1nc(C23CC4CC(CC(C4)C2)C3)cs1	96	97	97	97	103	93
O=C(Nc1cc(S(=O)(=O)Nc2ccccc2Cl)ccc1O)c1sc2cc(Cl)ccc2c1Cl	85	78*	83	87	94	80
NS(=O)(=O)c1ccc(N2N=C(c3ccccc3)CC2c2ccccc2)cc1 (stereo not given)	100	97	99	98	94	71*
CN1C(=O)N(C)c2ccc(C=O)c3cccc1c23	82	86	77*	86	89	84
COc1ccc(OC)c(C(C(=O)NCc2ccco2)N(C(=O)Cn2nnc3ccccc32)C2CC2)c1 (stereo not given)	121*[activator]	119	130*[activator]	121*[activator]	116	126*[activator]
O=C(CNC(=S)N(Cc1ccccc1)Cc1cccnc1)N1CCOCC1	98	98	100	100	98	99
O=C1c2ccccc2-n2c1nc1ccccc1c2=O	82	88	77*	82	97	81
CCOC(=O)c1cnc2c(C#N)cnn2c1N	73*	86	73*	72*	88	77*
COCCNc1nnnc2c1sc1nc(N3CCOCC3)c3c(c12)CCCC3	83	88	73*	82	95	81
COc1ccc(CCn2c(SCCN3CCCCC3)nc3ccccc3c2=O)cc1OC	93	95	97	93	90	96
SMILES	Rab2 wt GTP	Rac1 act GTP bind	Rac1 wt GTP bind	HRas wt GTP bind	Rab7 wt GTP bind	Cdc42 wt GTP
COc1ccc2c(c1)CCCC21SC(NC(C)=O)=NN1C(C)=O (stereo not given)	96	94	93	95	102	92
COc1cc(/C=N/Nc2nnc3c(n2)[nH]c2ccccc23)ccc1O	79*	93	86	83	85	94
CCOc1ccc2nc(NC(=O)CSc3nc(-c4ccccc4)c(C#N)c(=O)[nH]3)sc2c1	87	78*	82	85	95	82
CCc1nnc(NC(=O)[C@@H](NC(=O)c2cc(OC)cc(OC)c2)C(C)C)s1	94	96	94	95	92	97
CC(=O)OC(C(=O)NC1CCCCC1)c1ccc(Cl)c(Cl)c1 (stereo not given)	33*	31*	29*	35*	22*	35*
O=C(Nc1cccc(O)c1)c1ccccc1	104	100	102	104	106	103
Cc1ccc(OCCn2cnc3cc([N+](=O)[O-])ccc3c2=O)cc1	79*	87	90	82	100	79*
O=C(Nc1nnc(-c2ccc3c(c2)OCCO3)o1)C1CCCCC1	96	94	98	100	106	98
COc1ccc(-c2nnn(CC(=O)N(CCCN3CCOCC3)C(C(=O)NC3CCCC3)c3ccco3)n2)cc1 (stereo not given)	96	94	101	97	96	102
CCOC(=O)Cn1nnnc1C(C(C)C)N(Cc1cccs1)Cc1cc2cc(C)ccc2[nH]c1=O (stereo not given)	93	94	97	95	95	75*
Cc1ccc(-n2c(=O)[nH]c3c(oc4ccccc43)c2=O)cc1	117	107	135*[activator]	112	106	114
COc1cc(/C=N/NC(=O)CCN2CCN(Cc3ccccc3)CC2)cc(OC)c1OC	101	101	100	100	97	99
COc1ccc(CCn2c(C)nc3c(c(=O)c4ccccc4n3C)c2=O)cc1	96	99	96	98	99	103
Cc1c(C(=O)N2CCc3ccccc3C2)oc2ccc(S(=O)(=O)N3CCCCCC3)cc12	112	108	131*[activator]	111	108	105
Cc1ccccc1CSc1ccc(-c2ccc3c(c2)OCO3)nn1	97	97	98	97	100	98
